# In paper PMC7826789 (International Journal of Molecular Sciences, 2021):
# Assays:
# Conditions in all cases: Compound Concentration (nM):1000
# MAP4K2 = test system: MAP4K2
# MAP4K3 = test system: MAP4K3
# MAP4K4 = test system: MAP4K4
# MAP4K5 = test system: MAP4K5
# MAPKAPK2 = test system: MAPKAPK2
# MAPKAPK5 = test system: MAPKAPK5
# MARK1 = test system: MARK1
# MARK2 = test system: MARK2
# MARK3 = test system: MARK3
# MARK4 = test system: MARK4
# MAST1 = test system: MAST1
# MEK1 = test system: T1, MEK1
# T1 construct: gene MAP2K1
# MEK2 = test system: T2, MEK2
# T2 construct: gene MAP2K2
# MEK3 = test system: T3, MEK3
# T3 construct: gene MAP2K3
# MEK4 = test system: T4, MEK4
# T4 construct: gene MAP2K4
# MEK5 = test system: T5, MEK5
# T5 construct: gene MAP2K5
# MEK6 = test system: T6, MEK6
# T6 construct: gene MAP2K6
# MELK = test system: MELK
# MERTK = test system: MERTK
# MET(M1250T) = test system: MET(M1250T)
# 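Also: KINOMEscan scanMAX binding as percent activity remaining versus control; lower means stronger binding.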
Compound,Percent Control (MAP4K2),Percent Control (MAP4K3),Percent Control (MAP4K4),Percent Control (MAP4K5),Percent Control (MAPKAPK2),Percent Control (MAPKAPK5),Percent Control (MARK1),Percent Control (MARK2),Percent Control (MARK3),Percent Control (MARK4),Percent Control (MAST1),Percent Control (MEK1),Percent Control (MEK2),Percent Control (MEK3),Percent Control (MEK4),Percent Control (MEK5),Percent Control (MEK6),Percent Control (MELK),Percent Control (MERTK),Percent Control (MET(M1250T))
Cl.O=C(Nc1ccc(Oc2ccc3[nH]c(NC(=O)c4ccco4)nc3c2)cc1)Nc1cc(C(F)(F)F)ccc1F [GW683134A],85%,83%,95%,84%,94%,100%,100%,100%,82%,100%,98%,96%,99%,83%,100%,19%,73%,82%,0.2%,27%
C/C(Nc1ccc(S(N)(=O)=O)cc1)=C1/C(=O)Nc2ccccc21 [GW335962X],49%,67%,89%,100%,100%,100%,83%,72%,96%,87%,77%,75%,81%,76%,39%,70%,74%,87%,100%,91%
Cl.O=C(O[C@H]1CN[C@H](C#Cc2cc3ncnc(Nc4ccc5c(cnn5Cc5ccccc5)c4)c3s2)C1)N1CCOCC1 [GSK200398A],98%,100%,83%,92%,72%,90%,100%,87%,83%,100%,44%,69%,79%,78%,97%,0.4%,71%,86%,100%,86%
COc1cc(C)c(N(C)C(=O)CN(C)C)cc1Nc1nc(Nc2cccc(F)c2C(N)=O)c2cc[nH]c2n1 [GSK2219385],100%,100%,100%,100%,83%,92%,100%,95%,89%,89%,44%,100%,100%,91%,94%,85%,100%,100%,87%,100%
CCn1c(-c2nonc2N)nc2c(C#CC(C)(C)O)nc(OCCNC)cc21.Cl [GSK949675],84%,100%,95%,57%,100%,100%,100%,90%,100%,100%,51%,100%,100%,40%,100%,100%,80%,45%,80%,100%
Cl.O=S1CCN(Cc2ccc(-c3ccc4ncnc(Nc5ccc(OCc6ccccc6)c(F)c5)c4c3)o2)CC1 [GW576924A],100%,100%,91%,100%,80%,98%,91%,100%,100%,89%,65%,83%,93%,100%,98%,12%,91%,95%,60%,100%
COC(=O)Nc1nc2ccc(Oc3ccc(NC(=O)Nc4cc(C(F)(F)F)ccc4F)cc3)cc2s1.Cl [GW693917A],78%,100%,57%,71%,94%,78%,100%,78%,73%,99%,41%,76%,78%,100%,96%,15%,98%,72%,6.9%,19%
COc1cc(C=NNc2ncnc3c2cnn3-c2ccccc2)ccc1O [GW513184X],89%,100%,66%,94%,100%,97%,97%,90%,100%,93%,83%,76%,82%,100%,100%,4.6%,100%,93%,93%,21%
Cl.O=C(Nc1ccc(Oc2ccc3[nH]c(NC(=O)c4ccccc4)nc3c2)cc1)Nc1cc(C(F)(F)F)ccc1F [GW709042A],88%,100%,100%,99%,100%,100%,61%,100%,91%,76%,99%,80%,98%,91%,100%,51%,86%,68%,8.2%,78%
O=C1Nc2ccc(C(=O)c3ccco3)cc2C1=Cc1cc(Cl)c(O)c(Cl)c1 [GW406108X],90%,100%,50%,99%,100%,100%,63%,75%,100%,100%,64%,76%,91%,16%,32%,72%,72%,78%,100%,59%
COc1cccc(-c2c[nH]c3c(N/N=C/c4ccncc4)ncnc23)c1 [GW814408X],78%,93%,65%,68%,100%,100%,89%,100%,100%,99%,100%,95%,80%,77%,100%,0.1%,100%,79%,94%,54%
COc1ccc2[nH]c3c4[nH]c5ccc(OC)cc5c4c4c(c3c2c1)C(=O)NC4=O [GW296115X],75%,73%,2.7%,51%,100%,90%,100%,71%,83%,100%,45%,70%,59%,46%,91%,0.7%,97%,43%,19%,88%
Cl.c1ccc(Cc2nc3ccc(Nc4ncnc5ccccc45)cc3[nH]2)cc1 [GR269666A],92%,100%,100%,100%,76%,100%,100%,100%,97%,96%,100%,100%,100%,100%,100%,2.6%,92%,100%,100%,100%
COc1cc2ncn(-c3cc(O[C@H](C)c4ccccc4Cl)c(C(N)=O)s3)c2cc1OC [GSK237701A],50%,33%,90%,7.5%,100%,100%,77%,100%,100%,74%,96%,90%,90%,100%,91%,59%,84%,81%,28%,81%
CCc1ccc(Oc2nccc(-c3c(-c4ccc(F)cc4)ncn3C3CCNCC3)n2)cc1 [SB-242719],40%,87%,69%,53%,91%,96%,69%,77%,61%,100%,81%,93%,91%,78%,100%,100%,100%,88%,100%,100%
NS(=O)(=O)c1ccc(N/N=C2\C(=O)Nc3ccc(Cl)cc32)cc1 [GW280670X],90%,94%,99%,100%,100%,100%,100%,100%,100%,94%,100%,98%,100%,100%,100%,100%,99%,100%,100%,100%
CC1=C(C(=O)Nc2ccc3[nH]ncc3c2)C(c2ccc(Cl)c(Cl)c2)CC(=O)N1 (stereo not shown) [GSK299115A],79%,79%,73%,75%,96%,100%,100%,100%,78%,100%,72%,73%,69%,77%,89%,79%,84%,88%,100%,95%
CCS(=O)(=O)c1ccc(OC)c(Nc2ncc(-c3cccc(OC)c3)o2)c1 [GW580509X],89%,100%,100%,100%,96%,100%,100%,100%,100%,99%,93%,100%,100%,78%,100%,4.6%,92%,100%,72%,100%
COc1cccc(-n2ncc3c(N/N=C/c4ccncc4)ncnc32)c1 [GW784752X],95%,100%,96%,100%,88%,89%,100%,100%,100%,84%,76%,98%,96%,79%,97%,2.3%,87%,100%,86%,46%
COc1ccccc1-c1cc(/C=C2\C(=O)Nc3ncc(Br)cc32)cc(Br)c1O [GW442130X],89%,100%,96%,94%,100%,100%,81%,100%,100%,100%,85%,74%,82%,72%,86%,64%,76%,94%,95%,96%
